Experimental data as given in PubChem BioAssay (NCATS).
Where “and” joins values, the source holds several entries; their conditions need not be identical. Identical values can stand only once. Records with an inconclusive call do not appear. Calls of active or inactive are those of the source. Unless noted, calls follow the shape of the dose curve; as a rule, active = well fitted curve in the direction sought with a large enough effect; inconclusive = small, poorly fitted or top-dose-only effect, or another doubt; inactive = no such curve, though single readings can be large; an effect the other way counts as inactive or inconclusive.

Experiments:
[1] = target: Calcium and integrin-binding protein 1 (Homo sapiens) (UniProt Q99828); assay: Primary qHTS for Identification of Calcium Integrin Binding Protein 1 (CIB1) Competitor (AID 1508620);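 also: GST tagged CIB1 binding a fluorescein labelled alphaIIb integrin peptide tracer; top concentration of the series differs between compounds; % is scaled to controls: 0 for no effect and ±100 for the full control effect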
Sequence of Calcium and integrin-binding protein 1 (Homo sapiens) (Q99828 whole entry, looked up): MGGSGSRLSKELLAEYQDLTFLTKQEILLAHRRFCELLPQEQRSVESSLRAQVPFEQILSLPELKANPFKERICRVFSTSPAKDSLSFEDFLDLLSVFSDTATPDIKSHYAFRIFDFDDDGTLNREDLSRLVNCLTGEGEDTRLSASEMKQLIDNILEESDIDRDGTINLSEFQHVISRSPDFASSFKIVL
Method in brief: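 CIB1-GST (1 uM final) and compound incubated 15 min at room temperature before adding FITC-alphaIIb peptide tracer (100 nM final). Competition for binding read by fluorescence polarization (ex 480, em 540) after another 15 min at room temperature.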

[2] = Primary qHTS for small molecule stabilizers of the endoplasmic reticulum resident proteome: Secreted ER Calcium Modulated Protein (SERCaMP) assay (AID 1508630); also: % is scaled to controls: 0 for no effect and ±100 for the full control effect
Method in brief: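 GLuc-SERCaMP-expressing SH-SY5Y cells, pretreated 16 h with compound, are challenged with thapsigargin to empty ER calcium stores; after 4 h, coelenterazine is added directly to the medium and luminescence is imaged.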

[3] = A High-Content qHTS Against Drug Library for the Identification of Small Molecules that Inhibit DYT1 Early Onset Primary Dystonia-Associated Cell Pathology (AID 1645839; calls by dose curve)
Method in brief: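 In this high-content image screen, delE TorsinA mislocalization in inducible Flp-In 293 cells is scored as %pathology, with cell count serving as the counterscreen. Compound exposure lasts 48 h under tetracycline induction in reduced-serum medium.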

[4] = target: Cytochrome P450 2D6 (Homo sapiens) (UniProt P10635); assay: Cytochrome P450 family 2 subfamily D member 6 (CYP2D6) small molecule antagonists: luciferase biochemical (cell-free) qHTS assay (AID 1645840; active = well fitted curve in the direction sought with a large enough effect in the repeat runs; an effect the other way counts as inactive or inconclusive; also: nearly all actives have a fitted effect of over 55% in size; also: potency is read from the fitted curve at half-maximal effect; as to activity change, negative = inhibition: % is scaled to controls: 0 for no effect and ±100 for the full control effect)
Sequence of Cytochrome P450 2D6 (Homo sapiens) (P10635 whole entry, looked up): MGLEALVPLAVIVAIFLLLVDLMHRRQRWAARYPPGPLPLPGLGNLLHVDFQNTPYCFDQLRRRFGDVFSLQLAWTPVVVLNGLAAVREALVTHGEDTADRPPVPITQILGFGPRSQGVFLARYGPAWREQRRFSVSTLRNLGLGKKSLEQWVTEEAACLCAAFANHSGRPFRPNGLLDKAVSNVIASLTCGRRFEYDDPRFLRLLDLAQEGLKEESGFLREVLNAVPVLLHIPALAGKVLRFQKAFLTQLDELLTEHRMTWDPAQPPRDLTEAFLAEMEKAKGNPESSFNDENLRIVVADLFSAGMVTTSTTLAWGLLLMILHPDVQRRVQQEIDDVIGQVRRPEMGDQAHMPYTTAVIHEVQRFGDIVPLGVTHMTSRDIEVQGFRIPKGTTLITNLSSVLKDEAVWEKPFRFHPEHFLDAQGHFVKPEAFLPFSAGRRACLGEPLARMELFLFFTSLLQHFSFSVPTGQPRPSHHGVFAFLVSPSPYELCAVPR
Method in brief: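 P450-Glo luminescent screen: recombinant CYP2D6 enzyme–proluciferin substrate mix preincubated with compound 10 min at room temperature, then NADPH regeneration added for 1 h at room temperature. Detection reagent added for 20 min; luciferin light read as relative luminescence units.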

[5] = target: Cytochrome P450 2C9 (Homo sapiens) (UniProt P11712); assay: Cytochrome P450 family 2 subfamily C member 9 (CYP2C9) small molecule antagonists: luciferase biochemical (cell-free) qHTS assay (AID 1645842; active = well fitted curve in the direction sought with a large enough effect in the repeat runs; an effect the other way counts as inactive or inconclusive; also: nearly all actives have a fitted effect of over 55% in size; also: potency is read from the fitted curve at half-maximal effect; as to activity change, negative = inhibition: % is scaled to controls: 0 for no effect and ±100 for the full control effect)
Sequence of Cytochrome P450 2C9 (Homo sapiens) (P11712 whole entry, looked up): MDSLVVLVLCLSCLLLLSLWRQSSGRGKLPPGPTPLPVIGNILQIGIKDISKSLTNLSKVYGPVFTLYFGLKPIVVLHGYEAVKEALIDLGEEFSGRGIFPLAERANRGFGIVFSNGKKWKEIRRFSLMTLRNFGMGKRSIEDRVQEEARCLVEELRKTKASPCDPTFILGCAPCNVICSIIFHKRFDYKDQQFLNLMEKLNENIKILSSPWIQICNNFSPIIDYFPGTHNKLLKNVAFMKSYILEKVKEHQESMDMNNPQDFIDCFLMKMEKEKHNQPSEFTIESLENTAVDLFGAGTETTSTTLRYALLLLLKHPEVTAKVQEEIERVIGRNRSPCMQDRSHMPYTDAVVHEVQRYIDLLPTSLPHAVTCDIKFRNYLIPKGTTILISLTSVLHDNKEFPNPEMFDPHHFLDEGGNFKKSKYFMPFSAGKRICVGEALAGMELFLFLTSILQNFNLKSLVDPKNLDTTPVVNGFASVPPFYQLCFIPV
Method in brief: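 Luminescence, after 20 min with luciferin detection reagent, reflected CYP2C9 turnover during a 1 h NADPH-driven reaction at 37C. Enzyme-substrate mix contained 0.4% bovine serum albumin and was preincubated with compound 10 min at room temperature.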

[6] = Primary qHTS for inhibitors of nuclear receptor binding SET domain protein 2 (NSD2) in an isogenic RCH-ACV NSD2 p.E1099K mutant (9B) (AID 1645876); also: nearly all actives have a fitted effect of over 70% in size; also: potency is read from the fitted curve at half-maximal effect
[7] = Primary qHTS for inhibitors of nuclear receptor binding SET domain protein 2 (NSD2) in an RCH-ACV wild type WT cells (2C) (AID 1645877); also: nearly all actives have a fitted effect of over 70% in size; also: potency is read from the fitted curve at half-maximal effect
[8] = Cytotoxicity counterscreen for inhibitors of SARS-CoV-2 cell entry (AID 1645845; calls by dose curve; also: nearly all actives have a fitted effect of over 50% in size)
Method in brief: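 48 h compound treatment (after 1 h preincubation), HEK293-ACE2 cells, 37 C/5% CO2; ATP luminescence endpoint; normalized to cell wells and media blanks.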

[9] = Primary qHTS to identify inhibitors of SARS-CoV-2 cell entry (AID 1645846; calls by dose curve; also: nearly all actives have a fitted effect of over 45% in size; also: potency is read from the fitted curve at half-maximal effect); conditions: activity change, negative = inhibition: at 57.1 µM (top of the series) unless noted
Method in brief: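 Data are normalized to wells receiving SARS-CoV-2-S pseudoparticles and those given bald particles. Entry signal was luciferase luminescence in stable hACE2 Expi293F cells, 48 hr post-infection, after 1 hr compound pretreatment.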

[10] = target: Cytochrome P450 3A4 (Homo sapiens) (UniProt P08684); assay: Cytochrome P450 family 3 subfamily A member 4 (CYP3A4) small molecule antagonists: luciferase qHTS assay (AID 1645841; active = well fitted curve in the direction sought with a large enough effect in the repeat runs; an effect the other way counts as inactive or inconclusive; also: nearly all actives have a fitted effect of over 45% in size)
Sequence of Cytochrome P450 3A4 (Homo sapiens) (P08684 whole entry, looked up): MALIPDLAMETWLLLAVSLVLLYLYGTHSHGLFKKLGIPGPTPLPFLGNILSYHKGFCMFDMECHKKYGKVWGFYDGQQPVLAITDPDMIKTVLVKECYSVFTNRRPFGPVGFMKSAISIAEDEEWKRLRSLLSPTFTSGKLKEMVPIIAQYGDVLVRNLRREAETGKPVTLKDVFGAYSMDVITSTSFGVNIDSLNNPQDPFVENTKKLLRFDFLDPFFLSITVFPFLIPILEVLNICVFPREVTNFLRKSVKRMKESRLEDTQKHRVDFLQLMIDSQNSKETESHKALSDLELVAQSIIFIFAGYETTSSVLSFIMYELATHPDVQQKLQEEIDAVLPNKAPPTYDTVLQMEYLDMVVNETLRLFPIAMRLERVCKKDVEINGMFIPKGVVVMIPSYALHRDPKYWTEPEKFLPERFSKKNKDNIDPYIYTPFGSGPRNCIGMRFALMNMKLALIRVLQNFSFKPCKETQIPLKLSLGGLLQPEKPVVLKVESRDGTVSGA
Method in brief: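 Luminescent CYP3A4 activity readout: compounds plus enzyme-substrate mix 10 min at room temperature, reaction started with NADPH regenerating system for 1 h, stopped with detection reagent, read after 20 min. Ketoconazole served as control.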

[11] = Counterscreen qHTS for small molecule stabilizers of the endoplasmic reticulum resident proteome: GLuc-NoTag assay (AID 1508627); also: potency is read from the fitted curve at half-maximal effect;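 as to activity change, negative = inhibition: SH-SY5Y cells given compound then 100 nM thapsigargin to empty ER calcium; 0% = thapsigargin alone and -100% = DMSO vehicle control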
Method in brief: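 Luminescence of Gaussia luciferase secreted into the medium (coelenterazine, 0.07x final, unlysed cells) was the read-out. Human SH-SY5Y neuroblastoma cells constitutively secreting untagged GLuc received compound for 19 h, then 100 nM thapsigargin for 4 h.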

[12] = Confirmatory qHTS for small molecule stabilizers of the endoplasmic reticulum resident proteome: Secreted ER Calcium Modulated Protein (SERCaMP) assay (AID 1508628); also: nearly all actives have a fitted effect of over 40% in size; also: potency is read from the fitted curve at half-maximal effect
Method in brief: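 SH-SY5Y cells stably expressing GLuc-SERCaMP, treated 16 h with compound (primary 1.53, 7.67, 38.3 uM; confirmation 11 concentrations, up to 76.6 uM), then 100 nM thapsigargin for 4 h. Secreted Gaussia luciferase in medium read by coelenterazine luminescence.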

[13] = Cell Viability qHTS for small molecule stabilizers of the endoplasmic reticulum resident proteome (AID 1508629); conditions: cell viability counter-screen, 100 nM thapsigargin for final 4 h;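 also: compound exposure about 46 h in total before the viability read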; also: potency is read from the fitted curve at half-maximal effect
[14] = Confirmatory qHTS to identify inhibitors of SARS-CoV-2 cell entry (AID 1645844; calls by dose curve; also: potency is read from the fitted curve at half-maximal effect; nearly all actives have a fitted effect of over 45% in size)
Method in brief: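 Luminescence from a luciferase reporter, read 48 hr after pseudotyped-particle addition, gives entry signal, normalised to spike-bearing PP wells and bald PP lacking fusion protein wells. Cells are Expi293F stably expressing human ACE2, compound-pretreated 1 hr.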

[15] = VSVG counterscreen qHTS to identify inhibitors of SARS-CoV-2 cell entry (AID 1645847; calls by dose curve; also: potency is read from the fitted curve at half-maximal effect; nearly all actives have a fitted effect of over 65% in size)
Method in brief: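 Counterscreen using VSV-G (not spike) pseudotyped MLV particles on ACE2-expressing Expi293F cells after 1 h compound preincubation; infection ran 48 h at 37 °C. Data normalized to VSV-G PP and bald-PP wells.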

[16] = target: N-terminal Xaa-Pro-Lys N-methyltransferase 1 (Homo sapiens) (UniProt Q9BV86); assay: Confirmatory qHTS for Inhibitors of N-terminal methyltransferase 1 (NTMT1): MTaseGlo Assay (AID 1645874); also: nearly all actives have a fitted effect of over 65% in size; also: potency is read from the fitted curve at half-maximal effect;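 as to activity change, negative = inhibition: luminescence from SAH made as NTMT1 methylates SPKRIA peptide using SAM; 0% = DMSO control and -100% = no-enzyme control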
Sequence of N-terminal Xaa-Pro-Lys N-methyltransferase 1 (Homo sapiens) (Q9BV86 whole entry, looked up): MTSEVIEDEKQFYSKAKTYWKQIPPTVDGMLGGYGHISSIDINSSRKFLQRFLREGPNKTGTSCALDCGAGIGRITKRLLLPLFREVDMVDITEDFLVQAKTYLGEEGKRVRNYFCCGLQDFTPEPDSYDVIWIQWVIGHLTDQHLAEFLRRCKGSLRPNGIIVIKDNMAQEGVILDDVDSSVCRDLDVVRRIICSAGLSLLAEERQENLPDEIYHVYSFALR
Method in brief: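 Preincubation of NTMT1 (125 nM) plus SAM (100 uM) with test compounds lasted 15 min; methylation of 1 uM SPKRIA then proceeded 30 min in the dark at room temperature. Luciferase signal reported SAH produced.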

COc1ccc2[nH]cc(CCN(C(C)C)C(C)C)c2c1
inactive: Potency [1] | outcome [2] | outcome [3] | Potency [5]
active: Potency [4] 3.25 µM

ClC1=C(Cl)C2(Cl)C(CBr)CC1(Cl)C2(Cl)Cl (stereo unspecified)
inactive: Potency [1] | outcome [2] | outcome [3] | Potency [4] | Potency [5] | Potency [6] | Potency [7]

CN1C[C@@H](NS(=O)(=O)N(C)C)C[C@@H]2c3cccc4c3c(cn4C)C[C@H]21
active: Potency [4] 2.19 µM
inactive: Potency [1] | outcome [2] | outcome [3] | Potency [5] | Potency [6] | Potency [7]

CC1=C2[C@H]3OC(=O)[C@@H](C)[C@@H]3CC[C@@]2(C)C=CC1=O
2.07%: activity change, negative = inhibition [9]
inactive: Potency [1] | outcome [2] | outcome [3] | Potency [4] | Potency [5] | Potency [8] | Potency [6] | Potency [7]

ClCCCN1CCN(c2cccc(Cl)c2)CC1
inactive: Potency [1] | outcome [2] | outcome [3] | Potency [10] | Potency [6]
active: Potency [4] 1.1 µM

OC(c1ccccc1)(c1ccccc1)C1CCNCC1
active: Potency [12] 15.8 µM
inactive: Potency [1] | Potency [11] | max response [13] -6.14% | outcome [3] | Potency [5] | Potency [6]

CCCN(CCC)CCc1c[nH]c2ccccc12
inactive: Potency [1] | outcome [2] | outcome [3] | Potency [10] | Potency [5]
active: Potency [4] 0.394 µM

O=C(NC(=O)c1c(F)cccc1F)Nc1cc(Cl)c(OC(F)(F)C(F)C(F)(F)F)cc1Cl (stereo unspecified)
active: Potency [5] 19.5 µM
inactive: Potency [1] | outcome [2] | outcome [3] | Potency [4] | Potency [8]

c1cc2c(c(N3CCNCC3)c1)OCCO2
inactive: Potency [1] | Potency [11] | Potency [12] | max response [13] 5.26% | outcome [3] | Potency [4] | Potency [5]

C[C@H]1CNCCc2ccc(Cl)cc21
active: Potency [4] 1.95 µM
inactive: Potency [1] | outcome [2] | outcome [3] | Potency [10] | Potency [5] | Potency [6]

C[C@@H]1C[C@@H]([C@H](O)CC2CC(=O)NC(=O)C2)C(=O)[C@@H](C)C1
inactive: Potency [1]
active: Potency [11] 1.58 µM and 1.12 µM | Potency [12] 0.224 µM | Potency [9] 2.51 µM | Potency [6] 211 nM and 296 nM | Potency [7] 188 nM and 296 nM

CNC(C)Cc1ccc2c(c1)OCO2 (stereo unspecified)
inactive: Potency [1] | outcome [2] | outcome [3] | Potency [5]
active: Potency [4] 0.693 µM

CC(C)(O)C(Cl)(Cl)Cl
inactive: Potency [1] | outcome [2] | outcome [3] | Potency [4] | Potency [5] | Potency [8] | Potency [9] | Potency [6] | Potency [7]

CC[C@H](O)C(C[C@H](C)N(C)C)(c1ccccc1)c1ccccc1
active: Potency [12] 50.1 µM
inactive: Potency [1] | Potency [6] | Potency [7]

CCOC(=O)c1cncn1C(C)c1ccccc1 (stereo unspecified)
active: Potency [5] 11 µM
inactive: Potency [1] | outcome [2] | outcome [3] | Potency [4] | Potency [8] | Potency [9] | Potency [6] | Potency [7]

CC(=O)OC1(c2ccccc2)CCN(CCc2ccccc2)CC1
inactive: Potency [10]

C=CC[C@]1(O)CC[C@H]2[C@@H]3CCC4=CC(=O)CCC4=C3C=C[C@@]21C
active: Potency [14] 15.2 µM | Potency [15] 17.1 µM

CCc1cc(OC)c(C[C@H](C)N)cc1OC
inactive: Potency [16]

CC[C@]1(O)CC[C@H]2[C@@H]3CCC4=CCCC[C@@H]4[C@H]3CC[C@@]21C
active: Potency [16] 14.1 µM

CCOC(C(=O)OCCN(C)C)(c1ccccc1)c1ccccc1
inactive: Potency [1] | outcome [3] | Potency [6] | Potency [7]
active: Potency [4] 1.38 µM | Potency [5] 3.09 µM

COP(=S)(OC)Oc1ccc(S(N)(=O)=O)cc1
inactive: Potency [1] | outcome [3] | Potency [8] | Potency [6] | Potency [7]
active: Potency [5] 4.36 µM

CCOC(=O)C1(c2ccccc2)CCN(CCc2ccc(N)cc2)CC1
inactive: Potency [1] | Potency [8] | Potency [6]
active: Potency [4] 1.74 µM

CCO[C@H]1O[C@@H]2OC3(C)CC[C@H]4[C@H](C)CC[C@@H]([C@H]1C)[C@@]24OO3
active: Potency [5] 15.5 µM | Potency [6] 2.99 µM | Potency [7] 3.35 µM
inactive: Potency [1] | outcome [3] | Potency [4]

CC1Sc2c(C(=O)O)c(=O)c3cc(F)c(N4CCNCC4)cc3n21 (stereo unspecified)
inactive: Potency [1] | outcome [3] | Potency [4] | Potency [5] | Potency [6] | Potency [7]

CCN(Cc1ccc(Cl)nc1)/C(=C/[N+](=O)[O-])NC
inactive: Potency [1] | outcome [3] | Potency [4] | Potency [5] | Potency [6] | Potency [7]

C[C@]12CC[C@H]3[C@@H](CCC4=CC(=O)CC[C@@]43C)[C@@H]1CC[C@@H]2C(=O)O
inactive: Potency [1] | outcome [3] | Potency [4] | Potency [5] | Potency [6] | Potency [7]

CC[n+]1c(-c2ccccc2)c2cc(N)ccc2c2ccc(N)cc21
inactive: outcome [3]
active: Potency [11] 20 µM | Potency [13] 3.16 µM | Potency [4] 3.47 µM | Potency [6] 5.96 µM | Potency [7] 2.66 µM

CC#C[C@]1(O)CC[C@H]2[C@@H]3C[C@H](C)C4=CC(=O)CC[C@]4(C)[C@H]3CC[C@@]21C
active: Potency [5] 17.4 µM | Potency [14] 27.1 µM | Potency [6] 23.7 µM | Potency [7] 15 µM
inactive: Potency [1]

COP(=O)(OC)OC=C(Cl)Cl
inactive: Potency [1] | outcome [3] | Potency [4] | Potency [5] | Potency [8] | Potency [6] | Potency [7]
-2.57%: activity change, negative = inhibition [9]

Sc1ccccc1Cl
inactive: Potency [1] | outcome [3] | Potency [4] | Potency [5]

O=c1n(Cl)c(=O)n(Cl)c(=O)n1Cl
1.05%: activity change, negative = inhibition [9]
inactive: Potency [1] | outcome [3] | Potency [4] | Potency [5] | Potency [8] | Potency [6] | Potency [7]

CNC(=O)Oc1cccc2ccccc12
inactive: Potency [1] | outcome [3] | Potency [4] | Potency [5] | Potency [9]
